Bioassay records deposited in PubChem BioAssay by National Center for Advancing Translational Sciences (NCATS).
The list is not random: actives were taken first. Their share in the collection is about 3.3%.
RE007 growth inh – less growth of the S. pombe RE007 Vpr strain; Potency, µM (highest dose often 92.2 µM), for inactives: at the highest dose activity change, negative = less growth, hits mostly inhibitors; S. pombe RE007 Vpr strain, BacTiter-Glo ATP luminescence, 24 h; 360,000 tested, 0.21% active; active means well fitted falling curve with a large enough effect; inconclusive means small, poorly fitted or top-dose-only effect; inactive means no such curve, though single readings can be large or run the other way; further: on the % scale 0 is the no-effect control and ±100 the full control effect; nearly all actives have a fitted effect of over 50% in size
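Fission yeast strain RE007, carrying one chromosomally integrated HIV-1 vpr copy, was seeded at OD 0.01 in PMG+AL medium with 23 nL pinned compound. After 24 h at 30 °C and 99% humidity, viability was read by BacTiter-Glo luminescence.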
Sm TGR inh – blocks Schistosoma mansoni thioredoxin glutathione reductase | AID 485364 | Potency, µM (series often up to 114 µM), for the others: top-dose activity change, negative = inhibition, hits mostly inhibitors | purified TGR, DTNB reduction, TNB absorbance 405 nm | 360,000 tested, 3% active; further: on the % scale 0 is the no-effect control and ±100 the full control effect; nearly all actives have a fitted effect of over 60% in size
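TGR 20 nM + NADPH 100 uM (dispensed conc.), cpd preinc 15 min RT; start with NADPH (500 uM addition) then DTNB (15 mM addition). Kinetic TNB absorbance, 405 nm filter. Four-parameter Hill fit across titration.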
LmPK inhibitor – blocks Leishmania mexicana pyruvate kinase activity | Q27686 | purified LmPK, Kinase-Glo ATP luminescence, 1 h | Potency, µM (top dose mostly 57.5 µM), for the others: at the top dose activity change, negative = inhibition, usual class: inhibitors | 290,000 tested, 0.37% active; further: on the % scale 0 is the no-effect control and ±100 the full control effect
Target sequence (Q27686 whole entry, looked up): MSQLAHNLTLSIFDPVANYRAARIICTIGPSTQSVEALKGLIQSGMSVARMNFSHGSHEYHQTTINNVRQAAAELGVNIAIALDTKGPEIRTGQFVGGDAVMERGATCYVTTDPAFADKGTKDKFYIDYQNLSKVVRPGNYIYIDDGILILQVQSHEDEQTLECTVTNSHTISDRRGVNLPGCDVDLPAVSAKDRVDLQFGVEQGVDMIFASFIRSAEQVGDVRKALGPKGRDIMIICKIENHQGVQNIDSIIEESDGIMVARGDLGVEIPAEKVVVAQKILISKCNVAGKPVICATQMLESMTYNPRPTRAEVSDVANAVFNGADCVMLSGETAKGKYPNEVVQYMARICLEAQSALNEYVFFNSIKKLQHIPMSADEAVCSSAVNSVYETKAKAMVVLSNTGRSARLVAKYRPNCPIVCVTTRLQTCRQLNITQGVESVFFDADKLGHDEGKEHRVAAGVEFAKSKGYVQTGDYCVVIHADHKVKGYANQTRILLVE
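Purified LmPK (0.1 nM) converted ADP (0.1 mM) to ATP with PEP (0.5 mM) in imidazole buffer pH 7.2 with KCl and MgCl2, 1 h at room temperature. ATP was read by Kinase-Glo luminescence; data normalized to uninhibited and no-enzyme controls.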
NS1 function inh – inhibitors of influenza NS1 protein function | Potency, µM (series often up to 46.1 µM), for inactives: at the highest dose activity, positive = more growth | 270,000 tested, 0.4% active | AID 2326; calls by dose curve; further: actives are rising curves; nearly all actives have a fitted effect of over 50% in size
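Read-out: OD600 growth recovery of NS1-expressing budding yeast. Cells grown overnight at 30C in -URA glucose medium, washed, resuspended and diluted 1:100 in 2% galactose assay medium, pH 6.0. Same strain lacking NS1 served as positive control.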
SARS PLpro yeast – blocks SARS-CoV papain-like protease in a yeast assay. Potency, µM (highest dose often 32.9 µM), for the others: at the highest dose activity, positive = growth rescue, most hits filed as activators. AID 485353. S. cerevisiae expressing SARS-CoV PLpro, growth rescue. 330,000 tested, 0.19% active; calls by dose curve; further: 0% is about no effect; nearly all actives have a fitted effect of over 55% in size
TbPYK inhibitor – blocks Trypanosoma brucei pyruvate kinase; Potency, µM (titrated, usually from 76.8 µM), for the others: top-dose activity, negative = inhibition, most hits filed as inhibitors; TbPYK enzyme, Kinase-Glo Plus ATP luminescence, 45 min; 410,000 tested, 0.12% active; Q57TT1; further: on the % scale 0 is the no-effect control and ±100 the full control effect; nearly all actives have a fitted effect of over 50% in size
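ADP (130 uM final) triggers the TbPYK reaction after compound addition; incubation is 45 min at room temperature. Kinase-Glo Plus is then added and luminescence imaged. Normalized data are fitted to concentration-effect curves.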
Starred values were filed as active, the others as inactive; ? = inconclusive; . = not tested or not shown; [ ] = another dose, or the depositor's remark. Unless noted, the call rests on the fitted dose curve; in most records, active means well fitted curve in the direction sought with a large enough effect; inconclusive means small, poorly fitted or top-dose-only effect, or another doubt; inactive means no such curve, though single readings can be large; an effect the other way counts as inactive or inconclusive. Potency means the concentration at half of the fitted maximal effect.

SMILES	RE007 growth inh	Sm TGR inh	LmPK inhibitor	NS1 function inh	SARS PLpro yeast	TbPYK inhibitor
Cc1cccc(Cc2c(C)nc3nc(SCC(=O)NCc4ccco4)nn3c2C)c1	10%	35µM*	-2%	?	4%	3%
C/C=C/C=C/C(=O)[C@@H]1[C@@H]([C@]2(C)OC(=O)C(C)=C2O)[C@H]2/C(=C(O)/C=C/C=C/C)C(=O)[C@]1(C)C(=O)C2(C)O (stereo partly specified)	9%	10µM*	18%	-3%	1%	-22%
Cc1c(Cl)cnn1CC(=O)NC1C(=O)N2C(C(=O)O)=C(CSc3nnnn3C)CSC12 (stereo unspecified)	3%	16µM*	4%	.	1%	-14%
CCN(c1ccccc1)S(=O)(=O)c1nnc(NC(=O)CC(C)C)s1	-4%	7%	2%	0%	1%	-2%
CN(C)CCn1c(CO)nc2c1c(=O)n(C)c(=O)n2C	.	.	.	8%	.	.
COc1ccc(CNC(=O)c2ccc3c(c2)N(Cc2cc(C)ccc2C)C(=O)CS3)cc1	.	-5%	.	.	.	2%
CCCCCCOc1ccc(/C(C)=N/NC2=NCCN2)cc1	35µM*	1%	-5%	-121%	-7%	10%
CCN=c1scc(C)n1/N=C/c1ccc(O)c(O)c1O	-27%	20µM*	-7%	-14%	-5%	?
Cc1cc(C)cc(OCC(=O)NCC2(N(C)C)CCCCC2)c1	.	2%	.	.	.	-3%
Cc1ccccc1N1C(=O)c2sc3nc4c(c(=O)n3c2C1=O)CCC4	3%	?	?	-81%	0%	?
Cc1sc2c(c1C)C(O)=C(C(=O)Nc1ccccc1)S(=O)(=O)N2C	10%	3.5µM*	3%	-3%	-3%	-9%
S=C(Nc1ccc(-c2nc3ccccc3[nH]2)cc1)Nc1cccnc1	-28%	11µM*	0%	11%	-8%	-16%
O=C1NC(=O)N(c2ccc(Cl)cc2)C(=O)/C1=C\c1ccc(Sc2nc3ccccc3[nH]2)o1	-19%	8.9µM*	-10%	7%	4%	?
O=C(c1cc2ccccc2oc1=O)N(Cc1cccs1)Cc1cccs1	-8%	-1%	9%	2%	-29%	-21%
Cc1ccc(C(=O)/C=C/c2ccccc2[N+](=O)[O-])cc1	3%	.	-3%	-9%	-2%	2%
O=c1c(-c2ccco2)[n+]([O-])c2ccccc2n1OCc1ccccc1F	-12%	?	-7%	-3%	8%	4%
CCOc1ccccc1CNc1ncnc2c1nc1n2CCCC1	.	0%	.	.	.	-7%
COc1cc(NC(=O)CC(c2ccc(C)cc2)N2Cc3ccccc3C2=O)cc(OC)c1 (stereo unspecified)	.	4%	.	.	.	0%
CCOc1ccc(C(=O)CC(NCc2cccs2)C(=O)O)cc1 (stereo unspecified)	?	6.3µM*	-2%	-6%	-1%	-19%
Cc1ccc(-c2cc(-c3ccccc3)c(C#N)c(N)n2)o1	?	3.5µM*	-28%	-35%	-28%	?
COc1cc(-c2nc(S(=O)(=O)c3ccc(C)cc3)c(N(C)C)o2)cc(OC)c1OC	-3%	18µM*	1%	2%	1%	-1%
N=C1SCC(=O)N1c1ncc(Cc2ccc(F)cc2)s1	28µM*	0%[57.1 µM]	0%	-65%	-6%	-1%
Cc1occc1-c1nnc(SCC(=O)c2ccc(Cl)cc2)n1CC1CCCO1 (stereo unspecified)	8%	20µM*	0%	9%	0%	-20%
CC(=O)Nc1ccc2c(c1)C(=Nc1ccc(C(=O)O)cc1)c1ccccc1-2	.	.	.	-16%	.	.
COc1cc(OC)c(OC)cc1CNCCc1ccc2c(c1)OCO2	-19%	40µM*	0%	-3%	3%	0%
SMILES	RE007 growth inh	Sm TGR inh	LmPK inhibitor	NS1 function inh	SARS PLpro yeast	TbPYK inhibitor
CCN(CC)c1ccc2nc3ccccc3[n+](CC)c2c1	2.8µM*	?	?	3%	-15%	?
Cc1ccc(S(=O)(=O)Cc2ccc(C(=O)NCCCN3CCCC3=O)o2)cc1	3%	20µM*	-1%	-11%	-4%	-12%
Cc1cccc(-c2nc(CS(=O)CC(=O)NCc3ccco3)c(C)o2)c1 (stereo unspecified)	1%	?	-4%	9%	0%	-8%
Cc1ccc(C(=O)O/N=C(\N)c2ccccn2)cc1C	-25%	-9%	?	-22%	-19%	?
COc1ccc(OC)c(C(c2nnnn2CC2CCCO2)N2CCN(C3CCCC3)CC2)c1 (stereo unspecified)	33%	-17%	2%	-3%	4µM*	-3%
COc1ccc(C(=O)Cn2c(C)nc([N+](=O)[O-])c2Br)cc1	32%	2.5µM*	-1%	-38%	-1%	2%
O/N=C1\CC/C(=N\O)c2nn(-c3ccccc3Cl)nc21	6%	2%	-1%	-3%	-8%	3%
COc1ccc2[nH]c3c(c2c1)CCC/C3=N\N	11%	45µM*	2%	7%	0%	-9%
CCOc1cc(Br)c(C2C(C(=O)OC)=C(C)NC3=C2C(=O)c2ccccc23)cc1OCC (stereo unspecified)	.	22µM*	.	.	.	0%
N#CC1=C2SCN(Cc3ccco3)CN2C(=O)CC1c1ccc(Cl)cc1 (stereo unspecified)	-9%	-3%	-4%	-55%	1%	?
O=C(C[n+]1ccncc1)c1ccccc1	-9%	35µM*	1%	14%	?	-20%
Cc1ccccc1OC(=O)c1snnc1C	.	7%	.	.	.	0%
COc1ccc(NC(=O)CSc2nc(O)cc(=O)n2-c2ccccc2OC)cc1	4%	-15%	8%	?	1%	1%
COc1cc(CNc2ccc(N3CCCC3)cc2)ccc1OCc1ccccc1	?	45µM*	-9%	-28%	-18%	?
Cc1ccc(-c2noc(C3CCCN(C(=O)C4CCCCC4)C3)n2)o1 (stereo unspecified)	5%	25µM*	-5%	-7%	0%	-25%
COC(=O)[C@@H](NC(=O)N1CCc2nc(-c3ccc(OC)cc3C)c3c(c2C1)CO[C@@H](c1ccccc1)C3)C(C)C	.	.	0%[11.5 µM]	.	.	.
O=c1c(C(c2c(O)nc3n(c2=O)CCS3)c2cccc3ccccc23)c(O)nc2n1CCS2	-30%	?	4%	17%	1%	-20%
Cc1ccc(-c2csc3ncn(CC(=O)N4CCOCC4)c(=O)c23)cc1	-5%	4%	-3%	-8%	2%	1%
O=C1NCCCC2c3cc(O)c4ccccc4c3OC12N1CCCCC1 (stereo unspecified)	.	2µM*	?	10%	0%	.
CC(NC(=O)c1cccc(NC(=O)c2nsc3ccccc23)c1)c1ccccc1 (stereo unspecified)	.	-10%	.	.	.	0%
